Source: PubChem BioAssay (Milwaukee Institute for Drug Discovery)
Hits are enriched below; roughly 6.8% of the tested compounds scored in any of these assays.
NS3h inh CB – hepatitis C NS3 helicase inhibition, primary screen | NS3h Cy5-dT15 DNA binding, fluorescence polarization | inhibition, % at 100 µM | 16,000 compounds, 1.6% hits | AID 687043;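 active means inhibition above the average over every tested compound plus 3 SD, cut at about 40% in these data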
Cy5 interf NS3h – enhances or quenches Cy5 fluorescence in NS3h assay. Cy5-dT15 DNA with NS3h, fluorescence interference; actives lie on both sides; signal over control mean, under 1 quenches. fluorescence interference ratio at 100 µM. 16,000 compounds, 6% hits;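 active means compound fluorescence over control fluorescence at most 0.8, a quencher, or at least a set upper limit, an enhancer; inactive means ratio between 0.8 and the set upper limit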
An asterisk follows results filed as active.

For CS(=O)(=O)c1ccc2nc(NC(=O)c3ccc(Cl)c(Cl)c3)sc2c1 the results were NS3h inh CB -26 and Cy5 interf NS3h 0.71*.
Screening Cc1ccc(C(=O)CC2(O)C(=O)N(C)c3ccccc32)cc1 (centres undefined) returned NS3h inh CB 4 and Cy5 interf NS3h 1.1.
COc1ccc(Cl)cc1N(CC(=O)NCC(C)C)S(=O)(=O)c1ccc(C)c([N+](=O)[O-])c1 was read as NS3h inh CB 19 and Cy5 interf NS3h 0.71*.
For COc1ccc(S(=O)(=O)N(CC(=O)Nc2ccc(C(C)=O)cc2)c2ccc(C)cc2)cc1OC the results were NS3h inh CB 10 and Cy5 interf NS3h 0.91.
`CCOC(=O)C1=C(C)N(c2ccccc2)C(=O)/C1=C\c1cccc([N+](=O)[O-])c1` gave NS3h inh CB 6 and Cy5 interf NS3h 1.
For N/C(Cc1cccc2ccccc12)=N/OC(=O)c1ccc(F)cc1 the results were NS3h inh CB 4 and Cy5 interf NS3h 1.
For O=C(O/N=C(\c1ccncc1)c1ccc([N+](=O)[O-])cc1)c1ccccc1F the results were NS3h inh CB 12 and Cy5 interf NS3h 0.99.
Screening O=c1c2c(nc3cc(-c4cccc(F)c4)[nH]n13)CCCC2 returned NS3h inh CB 10 and Cy5 interf NS3h 1.1.
`CC1=C(C(=O)OCCOC(C)C)C(c2cccs2)C2=C(CC(C)(C)CC2=O)N1` (centres undefined) gave NS3h inh CB 11 and Cy5 interf NS3h 1.
`Cc1ccsc1/C=C1\SC(=S)N(C(C)C)C1=O` gave NS3h inh CB 5 and Cy5 interf NS3h 0.99.
Screening NC(=O)c1ccc(NS(=O)(=O)c2ccc(F)cc2)cc1 returned NS3h inh CB 6 and Cy5 interf NS3h 1.2.
`CC(=O)c1ccc(NC(=S)NC(NC(=O)c2ccc(C)cc2)C(Cl)(Cl)Cl)cc1` (centres undefined) gave NS3h inh CB -8 and Cy5 interf NS3h 0.99.
For Cc1ccccc1/C=C1/SC(=Nc2ccc(F)cc2)NC1=O the results were NS3h inh CB 3 and Cy5 interf NS3h 1.
Screening CC(=O)Oc1cccc(N2C(=O)c3ccc(C(=O)Nc4cccc(C(=O)NCC(C)C)c4)cc3C2=O)c1 returned NS3h inh CB 15 and Cy5 interf NS3h 0.73*.
`O=C(Nc1ccc2nn(-c3ccccc3)nc2c1)c1cccc(F)c1` gave NS3h inh CB -20 and Cy5 interf NS3h 0.94.
Screening O=C(Nc1cccc(Br)c1)c1cc([N+](=O)[O-])ccc1Cl returned NS3h inh CB 7 and Cy5 interf NS3h 1.
`C/C(=N/NC(N)=O)C1CC1(C)C(C)(C)C` (centres undefined) gave NS3h inh CB 44* and Cy5 interf NS3h 1.
Screening O=C1NC(=Nc2cccnc2)S/C1=C\c1ccc(F)cc1 returned NS3h inh CB -3 and Cy5 interf NS3h 1.
O=C(Cc1ccccc1)Nc1ccc(-c2nc3ccccc3s2)c(O)c1 was read as NS3h inh CB 4 and Cy5 interf NS3h 1.2*.
Screening O=C(/C=C/c1cccc([N+](=O)[O-])c1)Nc1ccc2oc(-c3ccccc3F)nc2c1 returned NS3h inh CB -4 and Cy5 interf NS3h 0.78*.
Cc1c(NC(=O)c2ccco2)cccc1[N+](=O)[O-] was read as NS3h inh CB 4 and Cy5 interf NS3h 1.1.
Screening O=S(=O)(NCCOc1ccccc1Cl)c1ccc2ccccc2c1 returned NS3h inh CB 0 and Cy5 interf NS3h 1.
For O=[N+]([O-])c1ccc(N2CCN(S(=O)(=O)Cc3ccccc3)CC2)c(Cl)c1 the results were NS3h inh CB 18 and Cy5 interf NS3h 0.74*.
`O=C(Nc1ccccc1Cl)C1CN(S(=O)(=O)c2ccccc2)CCN1S(=O)(=O)c1ccccc1` (centres undefined) gave NS3h inh CB 11 and Cy5 interf NS3h 1.4*.
For COc1cc(C=C2C(=O)NC(=S)NC2=O)ccc1OCc1ccc(Cl)cc1 the results were NS3h inh CB 18 and Cy5 interf NS3h 0.68*.
Screening COc1cccc(/C=C2/C(=O)ON=C2c2ccccc2)c1OC returned NS3h inh CB 3 and Cy5 interf NS3h 0.83.
CC1=C(C(=O)Nc2ccccc2)C(c2ccc(Br)cc2)NC(=O)N1 (centres undefined) was read as NS3h inh CB -6 and Cy5 interf NS3h 0.94.
For COc1c(I)cc(I)cc1C1NC(=O)c2c(sc3c2CCCC3)N1 (centres undefined) the results were NS3h inh CB 1 and Cy5 interf NS3h 1.
Screening Cc1ccc(C2C(=C(O)c3ccc(Cl)cc3)C(=O)C(=O)N2C)cc1 (centres undefined) returned NS3h inh CB -5 and Cy5 interf NS3h 1.
CSc1nnc(-c2ccc(C)cc2)o1 was read as NS3h inh CB 12 and Cy5 interf NS3h 0.69*.
Screening COC(=O)c1ccccc1N1C(=O)c2ccc(C(=O)O)cc2C1=O returned NS3h inh CB -3 and Cy5 interf NS3h 1.1.
`COc1cc(OC)cc(C(=O)Nc2c(C)ccc3nsnc23)c1` gave NS3h inh CB 13 and Cy5 interf NS3h 0.97.
Screening CCOC(=O)N/N=C(/C)C12CC3CC(CC(C3)C1)C2 returned NS3h inh CB -2 and Cy5 interf NS3h 1.1.
For CCc1cccc(C)c1NS(=O)(=O)c1ccc(F)cc1 the results were NS3h inh CB 8 and Cy5 interf NS3h 0.96.
`N#Cc1cn(-c2ccccc2)nc1-c1cccnc1` gave NS3h inh CB 2 and Cy5 interf NS3h 1.1.
For Clc1ccc(-c2nc(-c3cccnc3)no2)c(Cl)c1 the results were NS3h inh CB 9 and Cy5 interf NS3h 1.1.
`O=C1/C(=C\c2ccc(-c3ccc([N+](=O)[O-])cc3Br)o2)SC(=S)N1c1ccccc1` gave NS3h inh CB -1 and Cy5 interf NS3h 1.
`O=C(Nc1cccc(F)c1)c1ccc([N+](=O)[O-])cc1` gave NS3h inh CB 16 and Cy5 interf NS3h 0.99.
For COc1ccccc1NC(=O)/C(=C/c1ccco1)NC(=O)c1ccc(C)cc1 the results were NS3h inh CB 10 and Cy5 interf NS3h 1.3*.
O=C(N/N=C\c1cccc(Br)c1)C(Oc1ccccc1)Oc1ccccc1 was read as NS3h inh CB 9 and Cy5 interf NS3h 0.78*.
`COc1ccc(-c2nnc(Nc3ccc4c(c3)nc(C)n4C)c3ccccc23)cc1` gave NS3h inh CB 5 and Cy5 interf NS3h 0.93.
Screening CCCCOc1ccc(NC(=O)CCSc2nccn2C)cc1 returned NS3h inh CB 14 and Cy5 interf NS3h 0.69*.
O=[N+]([O-])c1cccc2c1NC(c1ccccc1F)C1CC=CC21 (centres undefined) was read as NS3h inh CB 7 and Cy5 interf NS3h 0.96.
Screening O=C(/C=C1/Nc2ccccc2NC1=O)Nc1cccc(C(F)(F)F)c1 returned NS3h inh CB 5 and Cy5 interf NS3h 0.93.
O=C(CC1SC(=O)NC1=O)Nc1ccc(C(=O)O)cc1 (centres undefined) was read as NS3h inh CB 18 and Cy5 interf NS3h 1.1.
`CC(=O)NC1=NC(=O)/C(=C/c2cc(Cl)ccc2OCc2c(F)cccc2Cl)S1` gave NS3h inh CB 5 and Cy5 interf NS3h 0.77*.
Screening CC(N=C(NS(=O)(=O)c1ccccc1)c1ccccc1)C(=O)O (centres undefined) returned NS3h inh CB -15 and Cy5 interf NS3h 1.
